Rows were chosen to be rich in hits. Some 10% of all compounds tested hit in one or more screens of this group.
ELG1 DNA repair = blocks ELG1-dependent DNA repair in HEK293T cells; HEK293T ELG1-luciferase reporter, luminescence, 16 h; DNA damage induced by 5-fluorouridine; Potency, µM (highest dose often 46.1 µM), inactives show top-dose activity change, negative = inhibition, hits mostly inhibitors; hit rate 2.3% among 330,000; AID 504467; also: % is scaled to controls: 0 for no effect and ±100 for the full control effect; nearly all actives have a fitted effect of over 55% in size
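DMSO vehicle served as the neutral condition. Each well held 2,000 cells given 5-fluorouridine plus compound; after 16 hr at 37 °C/5% CO2, ONE-Glo was added and luciferase measured 30 min later.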
Gal4-VP16 FLuc = counter-screen for ROR gamma inhibitors: Gal4-VP16 reporter | AID 2546 | hit rate 3.5% among 310,000 | Drosophila S2 Gal4-VP16 UAS-luciferase, luminescence, 20 h | Potency, µM (highest dose often 53.6 µM), for the others: at the highest dose activity, negative = inhibition, usual class: inhibitors;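 also: Gal4-VP16 expression switched on by copper sulfate through the metallothionein promoter; % is scaled to controls: 0 for no effect and ±100 for the full control effect; nearly all actives have a fitted effect of over 50% in size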
RORg inh = blocks mouse ROR gamma transcriptional activity; Drosophila S2 Gal4-RORgamma UAS-luciferase reporter, 20 h; Potency, µM (doses to about 53.6 µM), without a hit: top-dose activity change, negative = inhibition, actives largely listed as inhibitors; hit rate 5.4% among 310,000; also: % is scaled to controls: 0 for no effect and ±100 for the full control effect; nearly all actives have a fitted effect of over 60% in size
Target sequence (P51450 whole entry, looked up, the tested form may be a part): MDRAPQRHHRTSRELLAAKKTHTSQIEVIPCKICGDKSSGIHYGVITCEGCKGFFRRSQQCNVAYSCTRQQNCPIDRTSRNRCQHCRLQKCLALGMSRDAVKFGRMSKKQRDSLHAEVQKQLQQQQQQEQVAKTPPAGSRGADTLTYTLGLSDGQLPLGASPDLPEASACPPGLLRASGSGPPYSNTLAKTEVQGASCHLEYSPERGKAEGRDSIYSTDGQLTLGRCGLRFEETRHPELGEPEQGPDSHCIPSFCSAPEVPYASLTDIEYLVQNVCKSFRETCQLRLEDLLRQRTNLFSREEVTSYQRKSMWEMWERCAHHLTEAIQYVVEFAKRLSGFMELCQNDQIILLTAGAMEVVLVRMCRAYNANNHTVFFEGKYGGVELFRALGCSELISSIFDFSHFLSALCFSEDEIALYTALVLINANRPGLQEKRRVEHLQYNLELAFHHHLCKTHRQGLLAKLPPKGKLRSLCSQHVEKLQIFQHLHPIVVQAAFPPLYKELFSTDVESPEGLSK
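A Gal4/UAS one-hybrid system in insect cells: metallothionein-promoter Gal4–ROR gamma fusion plus Photinus luciferase reporter. Copper sulfate 700 uM final, 20 hr ambient incubation, luminescent detection after 10 min with reagent.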
SW480 rerep = DNA re-replication induction in SW480 cells. SW480 DNA re-replication, Hoechst DNA content imaging, 48 h. Potency, µM (titrated, usually from 46.1 µM), inactives show top-dose re-replication activation, most hits filed as activators. hit rate 1.8% among 340,000; also: % of control where 0% means no effect; nearly all actives have a fitted effect of over 55% in size
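Image-based DNA-content assay: after two days of treatment, nuclei were labelled with the DNA dye Hoechst and imaged, and hits were compounds raising the count of nuclei showing high fluorescence intensity.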
MCF10A rereplic = inducers of DNA re-replication in MCF 10A breast cells; MCF 10A DNA re-replication, Hoechst nuclear intensity, 48 h; AID 624296; Potency, µM (top dose mostly 46.1 µM), without a hit: top-dose activity, positive = re-replication, hits mostly activators; hit rate 2.9% among 350,000; also: % of control where 0% means no effect; nearly all actives have a fitted effect of over 50% in size
The depositor's hits bear a star; ? = inconclusive; / = no result given; [ ] = dose if it differs, or a comment. Calls follow the shape of the dose curve; as a rule, active = well fitted curve in the direction sought with a large enough effect; inconclusive = small, poorly fitted or top-dose-only effect, or another doubt; inactive = no such curve, though single readings can be large; an effect the other way counts as inactive or inconclusive. Potency is read from the fitted curve at half-maximal effect.

SMILES | ELG1 DNA repair | Gal4-VP16 FLuc | RORg inh | SW480 rerep | MCF10A rereplic
CC1CCC/C(=N/Nc2nc3ccccc3s2)C1 (centres undefined) | ? | ? | 6.3µM* | 3% | ?
COc1cc(/C=N\NC(=O)c2ccccc2F)ccc1Oc1ccc([N+](=O)[O-])cn1 | -26% | 3% | 13% | ? | 23µM*
Cc1ccc(OCCn2cc(/C=N/NC(=O)c3ccncc3)c3ccccc32)cc1 | ? | 11µM* | 5µM* | 4% | ?
CCN(CCCNC(=O)C1CCN(S(=O)(=O)CC)CC1)c1ccccc1 | -7% | -2% | 1% | 10% | 2.9µM*
Cc1cc(OCc2cc(C(=O)N(Cc3nccn3C)C(C)C)no2)cc(C)c1Cl | 20% | -13% | 35% | 14% | ?
Cc1ccc(NC(=S)N2CC(C)OC(C)C2)cc1C (centres undefined) | 11% | ? | 16µM* | 5% | 3%
CC(C)Cn1c(-c2ccc(Br)o2)n[nH]c1=S | 0% | ? | 6.3µM* | -3% | 1%
Clc1ccc2nc(-c3ccc(Cl)nc3)[nH]c2c1 | ? | -5% | 0% | 13µM* | ?
CCOc1cc(S(=O)(=O)N2CC=C(c3ccc(F)cc3)CC2)c(OCC)cc1-n1cnnn1 | 5.8µM* | -7% | 8% | -6% | 0%
Cn1c(=O)c2c(nc(/C=C/c3cccc(Cl)c3)n2C)n(C)c1=O | / | / | / | 6% | -7%
Cc1ccc([N+](=O)[O-])cc1N=Nc1c(-c2ccc([N+](=O)[O-])cc2)[nH]n(C(N)=S)c1=O | ? | -11% | 0.32µM* | 8% | 3%
COc1cc(/C=C/C(=O)O)cc(OC)c1O | / | / | / | 7% | 5%
O=c1c2c(nc3cc(-c4ccc(F)cc4)[nH]n13)CCCC2 | ? | 11µM* | 8.9µM* | 0% | 13%
CC(C)(C)C(=O)NC(=S)Nc1ccccc1F | ? | ? | 13µM* | 3%[9.22 µM] | 10%
Cc1cc(Nc2ccccc2C(=O)O)n(-c2cccc(Cl)c2)n1 | -8% | 6% | 11% | 5.2µM* | -1%
O=C(/C=C/c1ccc(OCCCF)cc1)Nc1ccnc(-c2cccnc2)n1 | 7.3µM* | -22% | 7% | ? | 0%
COc1cc2[nH]c(=S)n(Cc3ccc(C)cc3)c(=O)c2cc1OC | ? | 3.2µM* | 1.8µM* | 20% | 13µM*
Cc1c(NC(=O)CN2CCCC(C)C2)ccc2nsnc12 (centres undefined) | -5% | 4%[10 µM] | -1% | 2% | -12%
Cc1ccc(CCC(=O)NCc2ccccc2)o1 | 14% | -6% | -28% | -5% | 1%
O=C(c1cc(-c2ccc(Cl)cc2)n[nH]1)N1CCN(C(=O)c2ccco2)CC1 | 3% | 2% | 10% | 6% | 0%
O=C(CN(c1cccc([N+](=O)[O-])c1)S(=O)(=O)c1ccccc1)NCc1cccnc1 | 0% | -10% | -33% | -4% | -11%
CC1=NN(C(=O)c2ccc(C)cc2)C(O)(C(F)(F)OC(F)(F)F)C1 (centres undefined) | -2% | 11µM* | 6.3µM* | -12% | ?
CC(C)OCCCN1CN(S(=O)(=O)c2cccc(Cl)c2)c2nc3ccccc3nc21 | -4% | 16% | 36% | 6% | ?
CCN(c1ccc(NC(=O)COC(=O)C(C)N=C2NS(=O)(=O)c3ccccc32)cc1)C(C)C (centres undefined) | ? | / | / | -72% | -13%
C=CCN1C=CC(=O)CC1 | 12% | -19% | -29% | ? | -21%
SMILES | ELG1 DNA repair | Gal4-VP16 FLuc | RORg inh | SW480 rerep | MCF10A rereplic
Cc1ccc(/C=N/NC(=O)c2c(-c3ccccc3)noc2C)o1 | 2% | ? | 13µM* | -2% | -16%
Cc1cc(C)cc(OCC(=O)NNC(=O)c2ccccn2)c1 | ? | / | / | -4% | -3%
O=C(O)c1ccc(-c2noc(-c3ccccc3F)n2)cc1 | / | 10µM* | / | -6% | 5%
CCCC[C@@H]1CNC(=S)N1CCCC | -6% | 7.9µM* | 2.8µM* | -1% | ?
CCOC(=O)[C@]1(C(NC(=O)OC)c2cccc(F)c2)CCCC1=O (some centres undefined) | / | -7%[10 µM] | 2%[10 µM] | / | /
Cc1noc(C)c1-c1ccc2ncnc(NCc3ccc(F)cc3)c2c1 | / | -12% | 9% | / | /
CSCCC(NC(=O)c1ccccc1Br)C(=O)N1CCN(C(C)=O)CC1 (centres undefined) | 14% | / | / | -21% | -5%
O=C(CNCc1ccco1)Nc1cccc(S(=O)(=O)N2CCCCC2)c1 | 1% | 1% | 38% | -3% | -2%
CCCCC1C(=O)CC[C@H]2[C@@H]1CC(=O)[C@@H]2C/C=C\CCCC(=O)O (some centres undefined) | -12% | -27% | -25% | 1.8µM* | 64%
Cc1onc(-c2c(F)cccc2Cl)c1C(=O)ONC(=O)c1ccco1 | -1% | -9% | -43% | 6% | 1%
Cc1ccc(NC(=O)Cc2ccc(Cl)c(Cl)c2)cc1S(=O)(=O)N(C)C | 15µM* | -9% | ? | ? | ?
COc1cc(/C=N/Nc2nc3ccccc3[nH]c2=O)ccc1O | 6% | 27% | ? | ? | 0%
O=C(N/N=C/c1c(O)n(Cc2ccccc2)c(=O)c2ccccc12)c1cccnc1 | ? | -1% | 11µM* | 23% | ?
COc1ccc(NS(=O)(=O)c2ccc3c(c2)n(C)c(=O)n3C)cc1 | ? | -12% | 3% | 3% | 5.8µM*
CN(C(=O)CCN1C(=O)C2C3C=CC(C3)C2C1=O)c1ccccc1 (centres undefined) | ? | 7% | -20% | -8% | 2%
COc1cc(NC(=O)c2cccc(F)c2)ccc1NC(=O)c1cc2ccccc2o1 | -10% | ? | ? | ? | 28%
Cc1cc(C)c(NC(=O)CNC(=O)COC(=O)C2=COCCO2)c(C)c1 | 6% | / | / | 5% | -7%
